Experimental data as given in PubChem BioAssay (NCI).
The panel holds about 83,000 compounds, 20% with a hit somewhere; the sample as a whole holds those more often.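 In brief: 96-well plates, 48 h treatment, single concentration, percent growth endpoint.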 Active and inactive are the calls of the source. How the source made its calls: active means growth percent below 10; inactive means the rest.

What was measured:
Test in all cases: NCI-60 one-dose screen, 48 h (100 = growth as untreated, 0 = no growth, -100 = all killed)
Conditions in all cases: 10 µM unless noted
HCT-15 colon = system: HCT-15 colon
HT29 colon = system: HT29 colon
SNB-75 CNS = system: SNB-75 CNS
SNB-19 CNS = system: SNB-19 CNS
U251 CNS = system: U251 CNS
PC-3 prostate = system: PC-3 prostate
SK-MEL-5 melanoma = system: SK-MEL-5 melanoma
UACC-62 melanoma = system: UACC-62 melanoma
LOX IMVI melanoma = system: LOX IMVI melanoma
SK-MEL-28 melanoma = system: SK-MEL-28 melanoma
SK-MEL-2 melanoma = system: SK-MEL-2 melanoma
EKVX NSCLC = system: EKVX NSCLC
SN12C renal = system: SN12C renal
UO-31 renal = system: UO-31 renal
TK-10 renal = system: TK-10 renal
ACHN renal = system: ACHN renal
CAKI-1 renal = system: CAKI-1 renal
A498 renal = system: A498 renal
CCRF-CEM leukemia = system: CCRF-CEM leukemia
MOLT-4 leukemia = system: MOLT-4 leukemia

Measured: growth

CC(C)(C)[Si](C)(C)OC1[C@@H](O[Si](C)(C)C(C)(C)C)[C@@H](CNC(=O)NC(=O)NC(=O)CCl)O[C@H]1n1cnc2c(NC(=O)Nc3ccccc3)ncnc21 (stereo partly drawn)
active: HT29 colon -11.4% | LOX IMVI melanoma -74.5% | UO-31 renal -94.9% | ACHN renal -12.9% | CCRF-CEM leukemia -30.4% | MOLT-4 leukemia 4.05%
inactive: HCT-15 colon 79% | SNB-75 CNS 80.2% | SNB-19 CNS 99.5% | U251 CNS 29.7% | PC-3 prostate 11.3% | SK-MEL-5 melanoma 86.6% | UACC-62 melanoma 87.7% | SK-MEL-28 melanoma 105% | SK-MEL-2 melanoma 84.9% | EKVX NSCLC 86.3% | SN12C renal 54.6% | TK-10 renal 97.2% | CAKI-1 renal 76.2% | A498 renal 88.7%

CC(=O)Cc1ccccn1
inactive: HCT-15 colon 98.6% | HT29 colon 95.9% | SNB-75 CNS 104% | SNB-19 CNS 114% | U251 CNS 93.5% | PC-3 prostate 94.8% | SK-MEL-5 melanoma 105% | UACC-62 melanoma 108% | LOX IMVI melanoma 103% | SK-MEL-28 melanoma 106% | SK-MEL-2 melanoma 102% | EKVX NSCLC 97.7% | SN12C renal 111% | UO-31 renal 88.5% | TK-10 renal 109% | ACHN renal 99.5% | CAKI-1 renal 88% | A498 renal 107% | CCRF-CEM leukemia 99.5% | MOLT-4 leukemia 102%

Cc1cc(O)ccc1Sc1ccccc1[N+](=O)[O-]
inactive: HCT-15 colon 92.7% | HT29 colon 94.3% | SNB-75 CNS 94.8% | SNB-19 CNS 91.6% | U251 CNS 94.2% | PC-3 prostate 82.3% | SK-MEL-5 melanoma 91.1% | UACC-62 melanoma 76% | LOX IMVI melanoma 84.1% | SK-MEL-28 melanoma 101% | SK-MEL-2 melanoma 99.4% | EKVX NSCLC 74.8% | SN12C renal 92.3% | UO-31 renal 52.7% | TK-10 renal 90.6% | ACHN renal 87.4% | CAKI-1 renal 89.8% | A498 renal 87.6% | CCRF-CEM leukemia 93.5% | MOLT-4 leukemia 115%

CN1C(=O)C(C(=O)/C=C/c2ccccc2C(=O)O)C(=O)N(C)C1=O
inactive: HCT-15 colon 110% | HT29 colon 98.8% | SNB-75 CNS 86.7% | SNB-19 CNS 105% | U251 CNS 97% | PC-3 prostate 96.4% | SK-MEL-5 melanoma 108% | UACC-62 melanoma 95% | LOX IMVI melanoma 94.7% | SK-MEL-28 melanoma 109% | SK-MEL-2 melanoma 106% | EKVX NSCLC 105% | SN12C renal 101% | UO-31 renal 87% | TK-10 renal 102% | ACHN renal 108% | CAKI-1 renal 90% | A498 renal 104% | CCRF-CEM leukemia 91.9% | MOLT-4 leukemia 97.1%

Cc1ccc(C)c(NC(=O)c2sc3c(=O)[nH]cnc3c2C)c1
inactive: HCT-15 colon 49.8% | HT29 colon 34.9% | SNB-75 CNS 81.1% | SNB-19 CNS 91.7% | U251 CNS 86.1% | PC-3 prostate 83.4% | SK-MEL-5 melanoma 74.4% | UACC-62 melanoma 61.1% | LOX IMVI melanoma 85% | SK-MEL-28 melanoma 89.3% | SK-MEL-2 melanoma 41.4% | EKVX NSCLC 85% | SN12C renal 101% | UO-31 renal 74.9% | TK-10 renal 77.8% | ACHN renal 116% | CAKI-1 renal 64.5% | A498 renal 70.3% | CCRF-CEM leukemia 83.1% | MOLT-4 leukemia 69.9%

CN1C2CCC1/C(=C\c1ccc(F)cc1)C(=O)/C2=C/c1ccc(F)cc1
inactive: HCT-15 colon 38.7% | HT29 colon 15.5% | SNB-75 CNS 59.6% | SNB-19 CNS 55.7% | U251 CNS 16.2% | PC-3 prostate 34.5% | SK-MEL-5 melanoma 40.1% | UACC-62 melanoma 26.4% | LOX IMVI melanoma 28.2% | SK-MEL-28 melanoma 73% | SK-MEL-2 melanoma 50% | EKVX NSCLC 60.4% | SN12C renal 37.8% | UO-31 renal 49.7% | TK-10 renal 73.1% | ACHN renal 55.5% | CAKI-1 renal 54.8% | A498 renal 73.3% | CCRF-CEM leukemia 16.5%
active: MOLT-4 leukemia 9.91%

CC(C)CC1NC(=O)C(CC(C)C)N(CO)C1=O (stereo not drawn)
inactive: HCT-15 colon 103% | HT29 colon 94.3% | SNB-75 CNS 93.4% | SNB-19 CNS 99.6% | U251 CNS 111% | PC-3 prostate 97.3% | SK-MEL-5 melanoma 104% | UACC-62 melanoma 96.9% | LOX IMVI melanoma 106% | SK-MEL-28 melanoma 121% | SK-MEL-2 melanoma 93.9% | EKVX NSCLC 115% | SN12C renal 99.4% | UO-31 renal 84.5% | TK-10 renal 97.9% | ACHN renal 108% | CAKI-1 renal 99.8% | A498 renal 95.9% | CCRF-CEM leukemia 84.7% | MOLT-4 leukemia 92.7%

Brc1ccsc1Br
inactive: HCT-15 colon 111% | HT29 colon 105% | SNB-75 CNS 83.5% | SNB-19 CNS 106% | U251 CNS 109% | PC-3 prostate 107% | SK-MEL-5 melanoma 106% | UACC-62 melanoma 109% | LOX IMVI melanoma 108% | SK-MEL-28 melanoma 106% | SK-MEL-2 melanoma 101% | EKVX NSCLC 114% | SN12C renal 113% | UO-31 renal 91.3% | TK-10 renal 109% | ACHN renal 112% | CAKI-1 renal 99.6% | A498 renal 141% | CCRF-CEM leukemia 102% | MOLT-4 leukemia 108%

O=C(Nc1ccc([N+](=O)[O-])cc1)c1cc2ccccc2cc1O
active: HCT-15 colon 0.0174% | SNB-75 CNS -6.38% | U251 CNS 2.66% | PC-3 prostate -11.2% | SK-MEL-5 melanoma -86.8% | UACC-62 melanoma -28.8% | LOX IMVI melanoma -1.01% | SK-MEL-28 melanoma 7.4% | SK-MEL-2 melanoma -66.7% | EKVX NSCLC 2.38% | SN12C renal 1.45% | UO-31 renal -7.29% | TK-10 renal -19.5% | ACHN renal -6.44% | CAKI-1 renal -13.7% | A498 renal -42.5% | CCRF-CEM leukemia 1.14% | MOLT-4 leukemia -7.97%
inactive: HT29 colon 24.4% | SNB-19 CNS 23.7%

COc1cc2c(=O)n(CCCN(C)C)c3c4cc[nH]c4ncc3c2cc1OC
inactive: HCT-15 colon 54.7% | HT29 colon 16.2% | SNB-75 CNS 47.9% | SNB-19 CNS 36.6% | U251 CNS 35.1% | PC-3 prostate 32.8% | SK-MEL-5 melanoma 80.9% | UACC-62 melanoma 54.5% | LOX IMVI melanoma 25.3% | SK-MEL-28 melanoma 89.9% | SK-MEL-2 melanoma 71.5% | EKVX NSCLC 51.1% | SN12C renal 33.9% | UO-31 renal 34.1% | TK-10 renal 53.7% | ACHN renal 26.6% | CAKI-1 renal 84.5% | A498 renal 18.8% | CCRF-CEM leukemia 34.5%
active: MOLT-4 leukemia -6.64%

O=C(Nc1ccncc1)C(=O)c1cn(S(=O)(=O)c2cccc(Cl)c2F)c2ccccc12
inactive: HCT-15 colon 50% | HT29 colon 50% | SNB-75 CNS 80.7% | SNB-19 CNS 82.7% | U251 CNS 73.6% | PC-3 prostate 75.8% | SK-MEL-5 melanoma 57.5% | UACC-62 melanoma 57% | LOX IMVI melanoma 51.3% | SK-MEL-28 melanoma 95.1% | SK-MEL-2 melanoma 60.6% | EKVX NSCLC 59.2% | SN12C renal 82.9% | UO-31 renal 56.9% | TK-10 renal 112% | ACHN renal 101% | CAKI-1 renal 68.3% | A498 renal 72% | CCRF-CEM leukemia 66.4% | MOLT-4 leukemia 60.2%

CC1(C)CC(=O)c2cc3c(N)c(C(=O)Nc4ccc(Cl)cc4)sc3nc2C1
inactive: HCT-15 colon 108% | HT29 colon 96.4% | SNB-75 CNS 114% | SNB-19 CNS 114% | U251 CNS 103% | PC-3 prostate 105% | SK-MEL-5 melanoma 96% | UACC-62 melanoma 105% | LOX IMVI melanoma 109% | SK-MEL-28 melanoma 118% | SK-MEL-2 melanoma 101% | EKVX NSCLC 93.2% | SN12C renal 110% | UO-31 renal 109% | TK-10 renal 95.2% | ACHN renal 117% | CAKI-1 renal 134% | A498 renal 75.6% | CCRF-CEM leukemia 97.2% | MOLT-4 leukemia 104%

CCC1N=C(N)N=C(N)N1c1ccc(Cl)cc1 (stereo not drawn)
inactive: HCT-15 colon 105% | HT29 colon 72.1% | SNB-75 CNS 91.7% | SNB-19 CNS 106% | U251 CNS 58.8% | PC-3 prostate 62.6% | SK-MEL-5 melanoma 49.5% | UACC-62 melanoma 100% | LOX IMVI melanoma 68.6% | SK-MEL-28 melanoma 101% | SK-MEL-2 melanoma 100% | EKVX NSCLC 68.4% | SN12C renal 96.9% | UO-31 renal 89% | TK-10 renal 97% | ACHN renal 108% | CAKI-1 renal 96.3% | A498 renal 77.1% | CCRF-CEM leukemia 107% | MOLT-4 leukemia 79.6%

O=C(CCl)N1c2ccccc2Oc2ccc3ccccc3c21
inactive: SNB-75 CNS 22.1% | SNB-19 CNS 24.5% | SK-MEL-28 melanoma 53.8% | SK-MEL-2 melanoma 20.2% | EKVX NSCLC 59.1% | A498 renal 110%
active: HCT-15 colon -81.1% | HT29 colon -49.8% | U251 CNS -64.3% | PC-3 prostate 6.63% | SK-MEL-5 melanoma 3.7% | UACC-62 melanoma -0.259% | LOX IMVI melanoma -81.1% | SN12C renal -57.6% | UO-31 renal -92.1% | TK-10 renal -9.22% | ACHN renal -95.9% | CAKI-1 renal -45.6% | CCRF-CEM leukemia 0.604% | MOLT-4 leukemia -4.23%

CCCCCCCCCCCCCCCC1=NCCN1
inactive: SNB-75 CNS 82.7% | SNB-19 CNS 24.8% | U251 CNS 16.1% | PC-3 prostate 47.6% | SK-MEL-5 melanoma 80.6% | UACC-62 melanoma 76.1% | SK-MEL-28 melanoma 80.7% | SK-MEL-2 melanoma 96% | EKVX NSCLC 85.2% | UO-31 renal 64.5% | TK-10 renal 102% | ACHN renal 71.2% | CAKI-1 renal 81.3% | A498 renal 65.5%
active: HCT-15 colon 0.909% | HT29 colon 4.17% | LOX IMVI melanoma 1.64% | SN12C renal -51.6% | MOLT-4 leukemia -27.3%

Cc1ccc(Nc2cc(Cl)c([N+](=O)[O-])cc2[N+](=O)[O-])cc1
active: HT29 colon 3.12% | LOX IMVI melanoma 9.04%
inactive: HCT-15 colon 16.8% | SNB-75 CNS 96% | SNB-19 CNS 85.8% | U251 CNS 25.8% | PC-3 prostate 55.3% | SK-MEL-5 melanoma 53.6% | UACC-62 melanoma 48.7% | SK-MEL-28 melanoma 71.5% | SK-MEL-2 melanoma 28.3% | EKVX NSCLC 102% | SN12C renal 24.6% | UO-31 renal 77.7% | TK-10 renal 15.5% | ACHN renal 26% | CAKI-1 renal 32.8% | A498 renal 92.3% | MOLT-4 leukemia 10.3%
